# Assay results: PubChem BioAssay (EPA / NIEHS)
# The source made the active and inactive calls. The calls were made as follows: active = hit-call score of the fitted dose curve at least 0.9, where 1 is the maximum; inactive = score below 0.9.
# Columns and labels:
# [1] = ATG_CRE_CIS: Attagene CIS-FACTORIAL HepG2 Assay for human cAMP Responsive Element (CRE) binding protein 3 (AID 2282926); conditions: HepG2 CRE cis-reporter, Attagene multiplexed mRNA; actives raise or lower the signal
# Outline: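 Transfected HepG2 were treated for 24 hours, then RNA was extracted and reporter cDNA amplified with sequence-specific primers. Labelled fragments were separated by capillary electrophoresis, and the CRE signal was fitted bidirectionally with DMSO as baseline.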
# [2] = target: CCAAT/enhancer-binding protein beta (Homo sapiens) (UniProt P17676); assay: ATG_C_EBP_CIS: Attagene CIS-FACTORIAL HepG2 Assay for human CCAAT/Enhancer Binding Protein (C/EBP) beta (AID 2282927); conditions: HepG2 Attagene cis-factorial transcription factor reporter; actives raise or lower the signal
# Outline: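 Transiently transfected HepG2 (MRTU library, endogenous TF-driven promoters); 24 h dosing; total RNA → oligo(dT) RT → PCR → 6-FAM primer extension → HpaI digest → CE; fit bidirectionally vs DMSO.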
# [3] = ATG_CMV_CIS: Attagene CIS-FACTORIAL HepG2 Assay for human CMV (Internal Marker) (AID 2282928); conditions: HepG2 CMV promoter reporter, transcription factor profiling; actives raise or lower the signal;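 also: endpoint acts as a background internal control marker rather than a target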
# Outline: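 CMV internal-marker background readout in transiently transfected HepG2 cells bearing cis-regulated reporter units. Reporter mRNA is measured 24 h after dosing by RT-PCR and capillary electrophoresis, with bidirectional fitting against DMSO.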
# [4] = ATG_DR4_LXR_CIS: Attagene CIS-FACTORIAL HepG2 Assay for human Liver X Receptor (LXR), DR4 submotif (AID 2282929); conditions: HepG2 Attagene DR4 cis-reporter, mRNA transcription; actives raise or lower the signal
# Outline: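 HepG2 cells transiently transfected with cis-promoter-driven multiplexed reporter units (DR4 element) were dosed for 24 h. Reporter mRNA was quantified by RT-PCR, fluorescent primer extension, HpaI digestion and capillary electrophoresis; bidirectional fitting versus DMSO baseline.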
# [5] = target: Aryl hydrocarbon receptor (Homo sapiens) (UniProt P35869); assay: ATG_Ahr_CIS: Attagene CIS-FACTORIAL HepG2 Assay for human Aryl Hydrocarbon Receptor (Ahr) (AID 2282930); conditions: HepG2 AhR cis-factorial reporter transcription; actives raise or lower the signal
# Outline: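 Read-out: reporter mRNA quantified by RT-PCR with fluorescent primer extension and capillary electrophoresis. Human HepG2 liver cells carried transfected cis-promoter reporter units and were exposed to chemical for 24 h; gain or loss fitted relative to DMSO.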
# [6] = ATG_AP_1_CIS: Attagene CIS-FACTORIAL HepG2 Assay for human Activator Protein 1 (AP-1) (AID 2282931); conditions: HepG2 Attagene cis-factorial AP-1 reporter mRNA; actives raise or lower the signal
# Outline: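 HepG2 cells transiently transfected with cis-element-driven multiplex reporter units; 24 h compound exposure. Reporter mRNA quantified by RT-PCR, FAM-labelled fragments resolved by capillary electrophoresis; bidirectional fit versus DMSO baseline.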
# [7] = ATG_AP_2_CIS: Attagene CIS-FACTORIAL HepG2 Assay for human Activator Protein 2 (AP-2) (AID 2282932); conditions: HepG2 AP-2 cis-reporter, Attagene transcription factor profiling; actives raise or lower the signal
# Outline: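 Multiplexed mRNA reporter assay in HepG2: cis-regulated units report endogenous factor activity after 24 h treatment. Fluorescence from capillary electrophoresis of RT-PCR products gives the signal, with DMSO as baseline.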
# [8] = ATG_BRE_CIS: Attagene CIS-FACTORIAL HepG2 Assay for human Bone Morphogenetic Protein (BMP) Response Element (BRE) (AID 2282933); conditions: HepG2 BMP response element reporter, Attagene transcription factor profiling; actives raise or lower the signal
# Outline: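 Endogenous transcription factor activity at a BMP response element was monitored in transfected HepG2 cells 24 h after dosing. Fluorescent RT-PCR products were resolved by capillary electrophoresis, and activity was fitted in both directions versus DMSO.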
# [9] = target: Retinoic acid receptor alpha (Homo sapiens) (UniProt P10276); assay: ATG_DR5_RAR_CIS: Attagene CIS-FACTORIAL HepG2 Assay for human Retinoic Acid Receptor Alpha (RARE), DR5 submotif (AID 2282934); conditions: HepG2 Attagene cis-factorial RARE DR5 reporter, mRNA; actives raise or lower the signal
# Outline: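 Read-out: DR5-driven reporter transcript measured by RT-PCR, 6-FAM primer extension, HpaI digest and capillary electrophoresis. Human HepG2 liver cells carry transiently transfected cis-element reporter constructs; dosing lasts 24 h. Gain or loss of signal fitted against DMSO baseline.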
# [10] = target: Transcription factor E2F1 (Homo sapiens) (UniProt Q01094); assay: ATG_E2F_CIS: Attagene CIS-FACTORIAL HepG2 Assay for human E2F Transcription Factor 1 (AID 2282935); conditions: HepG2 Attagene cis-reporter, E2F reporter RNA transcripts; actives raise or lower the signal
# Outline: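 Measures reporter transcript levels via RT-PCR with capillary electrophoresis detection in HepG2 cells harboring cis-regulated reporter units; 24 h post-dose; bidirectional curve fitting with DMSO as baseline.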
# [11] = ATG_E_Box_CIS: Attagene CIS-FACTORIAL HepG2 Assay for human Enhancer Box (E-box) (AID 2282936); conditions: HepG2 E-box cis-reporter transcription, actives raise or lower the signal
# Outline: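 First, HepG2 cells receive multiple cis-regulated reporter constructs by transient transfection. Next, chemicals are applied for 24 h. Finally, reporter mRNA is quantified via RT-PCR and capillary electrophoresis, with DMSO as baseline.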
# [12] = ATG_M_61_CIS: Attagene CIS-FACTORIAL HepG2 Assay for M61 Transcription Factor (Internal Marker) (AID 2282937); conditions: HepG2 Attagene CIS-FACTORIAL M61 internal marker reporter; actives raise or lower the signal
# Outline: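 HepG2 cells transiently transfected with cis-element-driven multiple reporter transcription units, dosed for 24 h. Reporter mRNA measured by RT-PCR, 6-FAM primer-extension labelling, HpaI digestion and capillary electrophoresis; bidirectional fit versus DMSO baseline.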
# [13] = ATG_EGR_CIS: Attagene CIS-FACTORIAL HepG2 Assay for human Early Growth Response 1 (EGR1) (AID 2282938); conditions: HepG2 Attagene CIS-FACTORIAL EGR reporter mRNA; actives raise or lower the signal
# Outline: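 HepG2 cells transiently transfected with cis-promoter-driven multiplexed reporter transcription units; reporter mRNA measured 24 h after compound dosing by RT-PCR, 6-FAM primer extension, HpaI digestion and capillary electrophoresis. Bidirectional fit versus DMSO baseline.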
# [14] = ATG_M_19_CIS: Attagene CIS-FACTORIAL HepG2 Assay for M19 Transcription Factor (Internal Marker) (AID 2282939); conditions: HepG2 Attagene CIS-FACTORIAL M19 internal marker reporter; actives raise or lower the signal
# Outline: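 Background-control endpoint from a multiplexed HepG2 reporter panel. Cells carrying cis-regulated reporter constructs are treated 24 h, then reporter transcripts are amplified, fluorescently labelled and sized by capillary electrophoresis. DMSO defines baseline.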
# [15] = ATG_Ets_CIS: Attagene CIS-FACTORIAL HepG2 Assay for human Erythroblast Transformation Specific (ETS) (AID 2282941); conditions: HepG2 ETS cis-reporter transcription, actives raise or lower the signal
# Outline: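 HepG2 cells transfected with multiple cis-regulated reporter units measuring endogenous ETS-driven transcription, 24 h after dosing. Reporter mRNA quantified by RT-PCR with capillary electrophoresis; bidirectional fit relative to DMSO.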
# [16] = target: Hepatocyte nuclear factor 3-beta (Homo sapiens) (UniProt Q9Y261); assay: ATG_FoxA2_CIS: Attagene CIS-FACTORIAL HepG2 Assay for human Forkhead box A2 (FOXA2) (AID 2282942); conditions: HepG2 cis-reporter transcription factor activity, 24 h; actives raise or lower the signal
# Outline: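 HepG2 cells transiently transfected with multiple cis-regulated reporter transcription units, dosed for 24 h. Reporter mRNA measured by RT-PCR, 6-FAM labelling, HpaI digestion and capillary electrophoresis; bidirectional fitting against DMSO baseline.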
# [17] = ATG_FoxO_CIS: Attagene CIS-FACTORIAL HepG2 Assay for human Forkhead box O (FoxO) (AID 2282943); conditions: HepG2 Attagene cis-reporter, FoxO element, mRNA; actives raise or lower the signal
# Outline: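 Read-out: fluorescence of 6-FAM-labelled reporter cDNA fragments resolved by capillary electrophoresis. Transiently transfected HepG2 cells were dosed for 24 h; activity fitted in both directions relative to DMSO controls.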
# [18] = ATG_GATA_CIS: Attagene CIS-FACTORIAL HepG2 Assay for human GATA Binding Protein (AID 2282944); conditions: HepG2 GATA cis-element reporter, Attagene multiplex mRNA; actives raise or lower the signal
# Outline: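 Endogenous transcription factor activity was captured through cis-promoter-driven reporters in transfected HepG2 cells. After 24 h exposure, reporter transcripts were quantified by RT-PCR with fluorescent capillary electrophoresis, and responses fitted both directions against DMSO.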
# [19] = ATG_GLI_CIS: Attagene CIS-FACTORIAL HepG2 Assay for human Zinc Finger Protein GLI1 (AID 2282945); conditions: HepG2, Attagene cis-factorial reporter mRNA, GLI element; actives raise or lower the signal
# Outline: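 Transiently transfected HepG2 cells report endogenous transcription factor activity via cis-element-driven reporter units. After 24 h compound exposure, reporter mRNA was measured by RT-PCR with capillary electrophoresis; bidirectional fitting against DMSO baseline.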
# CCAAT/enhancer-binding protein beta (Homo sapiens), sequence (P17676 whole entry, looked up): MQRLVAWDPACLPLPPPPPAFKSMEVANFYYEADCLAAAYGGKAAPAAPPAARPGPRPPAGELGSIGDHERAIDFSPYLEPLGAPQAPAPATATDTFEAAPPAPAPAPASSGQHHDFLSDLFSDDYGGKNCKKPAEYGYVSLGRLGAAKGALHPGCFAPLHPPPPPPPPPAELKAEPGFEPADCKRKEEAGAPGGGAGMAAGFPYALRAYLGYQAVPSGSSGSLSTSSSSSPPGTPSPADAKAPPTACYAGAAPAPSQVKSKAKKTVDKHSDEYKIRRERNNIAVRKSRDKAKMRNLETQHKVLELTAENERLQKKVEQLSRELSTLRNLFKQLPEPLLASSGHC
# Hepatocyte nuclear factor 3-beta (Homo sapiens), sequence (Q9Y261 whole entry, looked up): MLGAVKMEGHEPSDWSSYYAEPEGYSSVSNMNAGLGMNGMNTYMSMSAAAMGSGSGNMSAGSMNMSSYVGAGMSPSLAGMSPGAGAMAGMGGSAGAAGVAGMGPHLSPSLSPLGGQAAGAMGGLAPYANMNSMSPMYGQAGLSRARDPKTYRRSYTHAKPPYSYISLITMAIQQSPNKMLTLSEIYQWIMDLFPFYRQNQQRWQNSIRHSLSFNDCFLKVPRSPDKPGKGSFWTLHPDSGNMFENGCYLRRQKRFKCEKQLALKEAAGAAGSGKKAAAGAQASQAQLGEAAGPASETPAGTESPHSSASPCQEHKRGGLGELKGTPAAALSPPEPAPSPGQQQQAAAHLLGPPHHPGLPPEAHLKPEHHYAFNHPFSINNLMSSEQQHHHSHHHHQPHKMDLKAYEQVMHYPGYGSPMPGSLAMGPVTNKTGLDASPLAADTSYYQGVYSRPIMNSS
# Aryl hydrocarbon receptor (Homo sapiens), sequence (P35869 whole entry, looked up): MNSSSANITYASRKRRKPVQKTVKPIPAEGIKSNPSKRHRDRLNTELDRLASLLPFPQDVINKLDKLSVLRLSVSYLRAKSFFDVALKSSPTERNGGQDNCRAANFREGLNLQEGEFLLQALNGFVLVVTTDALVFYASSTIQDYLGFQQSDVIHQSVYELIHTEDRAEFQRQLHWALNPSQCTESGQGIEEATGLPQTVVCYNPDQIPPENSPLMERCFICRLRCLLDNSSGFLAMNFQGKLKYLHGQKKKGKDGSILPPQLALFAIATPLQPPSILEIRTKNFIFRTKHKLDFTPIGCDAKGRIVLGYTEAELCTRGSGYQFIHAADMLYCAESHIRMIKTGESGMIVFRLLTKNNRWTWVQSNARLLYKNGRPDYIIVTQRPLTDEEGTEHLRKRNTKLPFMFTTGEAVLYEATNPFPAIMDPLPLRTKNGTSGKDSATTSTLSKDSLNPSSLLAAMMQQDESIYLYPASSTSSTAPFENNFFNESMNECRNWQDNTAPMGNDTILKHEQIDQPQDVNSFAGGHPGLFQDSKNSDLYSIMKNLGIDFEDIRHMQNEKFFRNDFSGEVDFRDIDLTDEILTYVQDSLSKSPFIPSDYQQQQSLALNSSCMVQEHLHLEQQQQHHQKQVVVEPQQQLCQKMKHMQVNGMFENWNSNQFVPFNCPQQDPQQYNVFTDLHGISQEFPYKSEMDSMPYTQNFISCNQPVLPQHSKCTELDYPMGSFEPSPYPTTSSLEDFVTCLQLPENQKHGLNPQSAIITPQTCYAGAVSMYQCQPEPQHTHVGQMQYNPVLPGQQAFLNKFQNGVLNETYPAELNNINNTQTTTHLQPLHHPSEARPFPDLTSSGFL
# Transcription factor E2F1 (Homo sapiens), sequence (Q01094 whole entry, looked up): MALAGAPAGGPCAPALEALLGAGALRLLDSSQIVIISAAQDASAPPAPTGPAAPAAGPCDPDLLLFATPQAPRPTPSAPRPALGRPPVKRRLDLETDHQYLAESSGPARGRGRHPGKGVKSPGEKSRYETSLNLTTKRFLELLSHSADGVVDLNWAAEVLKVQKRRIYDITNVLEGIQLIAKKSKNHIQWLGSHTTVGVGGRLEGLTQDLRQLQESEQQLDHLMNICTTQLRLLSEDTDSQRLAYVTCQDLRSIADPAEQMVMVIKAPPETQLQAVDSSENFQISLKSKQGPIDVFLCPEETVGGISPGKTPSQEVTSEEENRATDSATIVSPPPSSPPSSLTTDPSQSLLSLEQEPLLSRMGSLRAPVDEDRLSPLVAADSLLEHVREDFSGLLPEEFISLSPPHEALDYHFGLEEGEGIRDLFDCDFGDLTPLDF
# Retinoic acid receptor alpha (Homo sapiens), sequence (P10276 whole entry, looked up): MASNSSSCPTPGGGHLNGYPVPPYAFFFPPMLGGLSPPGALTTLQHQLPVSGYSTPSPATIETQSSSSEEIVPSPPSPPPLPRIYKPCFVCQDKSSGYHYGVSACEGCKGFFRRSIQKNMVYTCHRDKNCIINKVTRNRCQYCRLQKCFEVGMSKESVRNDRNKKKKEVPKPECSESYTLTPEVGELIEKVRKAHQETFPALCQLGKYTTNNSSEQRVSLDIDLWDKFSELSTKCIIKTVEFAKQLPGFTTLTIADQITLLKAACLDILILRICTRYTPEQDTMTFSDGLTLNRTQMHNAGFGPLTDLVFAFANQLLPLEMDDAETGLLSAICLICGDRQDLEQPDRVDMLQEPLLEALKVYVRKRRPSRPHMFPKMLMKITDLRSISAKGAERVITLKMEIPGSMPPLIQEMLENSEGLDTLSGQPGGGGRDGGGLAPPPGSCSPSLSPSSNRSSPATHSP
structure (smiles),measurement,setting,value
CCCC(=O)OCCC(C)CCC=C(C)C (stereo not drawn),outcome,[1],inactive
same,outcome,[2],inactive
same,outcome,[3],inactive
same,outcome,[4],inactive
same,outcome,[5],inactive
same,outcome,[6],inactive
same,outcome,[7],inactive
same,outcome,[8],inactive
same,outcome,[9],inactive
same,outcome,[10],inactive
same,outcome,[11],inactive
same,outcome,[12],inactive
same,outcome,[13],inactive
same,outcome,[14],inactive
same,outcome,[15],inactive
same,outcome,[16],inactive
same,outcome,[17],inactive
same,outcome,[18],inactive
same,outcome,[19],inactive
[Ca+2],outcome,[1],inactive
same,outcome,[2],inactive
same,outcome,[3],inactive
same,outcome,[4],inactive
same,outcome,[5],inactive
same,outcome,[6],inactive
same,outcome,[7],inactive
same,outcome,[8],inactive
same,outcome,[9],inactive
same,outcome,[10],inactive
same,outcome,[11],inactive
same,outcome,[12],inactive
same,outcome,[13],inactive
same,outcome,[14],inactive
same,outcome,[15],inactive
same,outcome,[16],inactive
same,outcome,[17],inactive
same,outcome,[18],inactive
same,outcome,[19],inactive
O=C(Oc1ccccc1)c1ccc(O)cc1,outcome,[1],inactive
same,outcome,[2],inactive
same,outcome,[3],inactive
same,outcome,[4],inactive
same,outcome,[5],inactive
same,outcome,[6],inactive
same,outcome,[7],inactive
same,outcome,[8],inactive
same,outcome,[9],inactive
same,outcome,[10],inactive
same,outcome,[11],inactive
same,outcome,[12],inactive
same,outcome,[13],inactive
same,outcome,[14],inactive
same,outcome,[15],inactive
same,outcome,[16],inactive
same,outcome,[17],inactive
same,outcome,[18],inactive
same,outcome,[19],inactive
CCCCCCCCCCCCN(CCCCCCCCCCCC)CCCCCCCCCCCC,outcome,[1],inactive
same,outcome,[2],inactive
same,outcome,[3],inactive
same,outcome,[4],inactive
same,outcome,[5],inactive
same,outcome,[6],inactive
same,outcome,[7],inactive
same,outcome,[8],inactive
same,outcome,[9],inactive
same,outcome,[10],inactive
same,outcome,[11],inactive
same,outcome,[12],inactive
same,outcome,[13],inactive
same,outcome,[14],inactive
same,outcome,[15],inactive
same,outcome,[16],inactive
same,outcome,[17],inactive
same,outcome,[18],inactive
same,outcome,[19],inactive
COC(C)CCO (stereo not drawn),outcome,[1],inactive
same,outcome,[2],inactive
same,outcome,[3],inactive
same,outcome,[4],inactive
same,outcome,[5],inactive
same,AC50,[6],42.4 µM (active)
same,outcome,[7],inactive
same,outcome,[8],inactive
same,outcome,[9],inactive
same,outcome,[10],inactive
same,outcome,[11],inactive
same,outcome,[12],inactive
same,outcome,[13],inactive
same,outcome,[14],inactive
same,outcome,[15],inactive
same,outcome,[16],inactive
same,outcome,[17],inactive
same,outcome,[18],inactive
same,outcome,[19],inactive
C=CC(=O)OCCOCCOCC,outcome,[1],inactive
same,outcome,[2],inactive
same,AC50,[3],48.2 µM (active)
same,outcome,[4],inactive
same,outcome,[5],inactive
same,outcome,[6],inactive
same,outcome,[7],inactive
same,outcome,[8],inactive
same,outcome,[9],inactive
same,outcome,[10],inactive
same,outcome,[11],inactive
same,outcome,[12],inactive
same,AC50,[13],100 µM (active)
same,outcome,[14],inactive
same,outcome,[15],inactive
same,outcome,[16],inactive
same,outcome,[17],inactive
same,outcome,[18],inactive
same,outcome,[19],inactive
CCOC(=O)c1ccccc1OC,outcome,[1],inactive
same,outcome,[2],inactive
same,outcome,[3],inactive
same,outcome,[4],inactive
same,outcome,[5],inactive
same,outcome,[6],inactive
same,outcome,[7],inactive
same,outcome,[8],inactive
same,outcome,[9],inactive
same,outcome,[10],inactive
same,outcome,[11],inactive
same,outcome,[12],inactive
same,outcome,[13],inactive
same,outcome,[14],inactive
same,outcome,[15],inactive
same,outcome,[16],inactive
same,outcome,[17],inactive
same,outcome,[18],inactive
same,outcome,[19],inactive
